According to article PMC5540273 (PLoS ONE, 2017):

What was measured:
Settings in all cases: concentration: 1 μM, replicates: in singlicate; n = 1
CSNK1A1L = test system: CSNK1A1L
CSNK1A1 = test system: CSNK1A1
CSNK1D = test system: CSNK1D
CSNK1E = test system: CSNK1E
CSNK1G1 = test system: CSNK1G1
CSNK1G2 = test system: CSNK1G2
CSNK1G3 = test system: CSNK1G3
CSNK2A1 = test system: CSNK2A1
CSNK2A2 = test system: CSNK2A2
CTK = test system: T1, CTK
T1 construct: gene MATK

DAPK1 = test system: DAPK1
DAPK2 = test system: DAPK2
DAPK3 = test system: DAPK3
DCAMKL1 = test system: T2, DCAMKL1
T2 construct: gene DCLK1

DCAMKL2 = test system: T3, DCAMKL2
T3 construct: gene DCLK2

DCAMKL3 = test system: T4, DCAMKL3
T4 construct: gene DCLK3

DDR1 = test system: DDR1
DDR2 = test system: DDR2
DLK = test system: T5, DLK
T5 construct: gene MAP3K12

DMPK2 = test system: T6, DMPK2
T6 construct: gene CDC42BPG
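Further: KINOMEscan kinase panel screen.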

SMILES | %Inh (CSNK1A1L) | %Inh (CSNK1A1) | %Inh (CSNK1D) | %Inh (CSNK1E) | %Inh (CSNK1G1) | %Inh (CSNK1G2) | %Inh (CSNK1G3) | %Inh (CSNK2A1) | %Inh (CSNK2A2) | %Inh (CTK) | %Inh (DAPK1) | %Inh (DAPK2) | %Inh (DAPK3) | %Inh (DCAMKL1) | %Inh (DCAMKL2) | %Inh (DCAMKL3) | %Inh (DDR1) | %Inh (DDR2) | %Inh (DLK) | %Inh (DMPK2)
COc1ccc(Nc2nccc(N3CCC(NC(=O)Nc4cccc(C(C)=O)c4)C3)n2)cc1 (stereo not drawn) [GSK1379731] | 4% | 0% | 0% | 39% | 0% | 0% | 0% | 0% | 0% | 0% | 0% | 0% | 0% | 0% | 0% | 0% | 12% | 14% | 0% | 2%
O=c1cc(N2CCOCC2)nc2n(Cc3cccc4ccccc34)ccn12 [GSK2333389] | 11% | 13% | 42% | 20% | 0% | 0% | 20% | 13% | 0% | 1% | 0% | 0% | 0% | 0% | 0% | 2% | 14% | 0% | 0% | 0%
COc1ccc(CNC(=O)NC2CCN(c3ccnc(Nc4ccc(OC)cc4)n3)C2)cc1 (stereo not drawn) [GSK1379727] | 5% | 0% | 0% | 8% | 0% | 0% | 8% | 7% | 0% | 0% | 0% | 0% | 20% | 11% | 0% | 5% | 0% | 20% | 50% | 0%
Cc1nnc(-c2ccc3ncc(-c4ccc(S(C)=O)cc4)n3c2)o1 (stereo not drawn) | 9% | 7% | 0% | 0% | 24% | 5% | 0% | 0% | 18% | 27% | 22% | 0% | 0% | 18% | 0% | 0% | 8% | 24% | 0% | 0%
COc1cc2ncn(-c3cc(OCc4sccc4Cl)c(C(N)=O)s3)c2cc1OC [GSK448459] | 6% | 0% | 16% | 28% | 4% | 0% | 13% | 25% | 34% | 0% | 12% | 2% | 36% | 5% | 4% | 0% | 0% | 12% | 32% | 0%
Nc1nccc(-c2c(-c3ccc(F)cc3)ncn2C2CCN(CC(F)(F)F)CC2)n1 [SB-236560] | 2% | 92.7% | 86% | 96.6% | 0% | 1% | 0% | 0% | 0% | 7% | 20% | 0% | 0% | 0% | 0% | 18% | 90.8% | 76% | 17% | 12%
Cc1cn2c(=O)cc(N3CCOCC3)nc2n1Cc1cccc(Cl)c1Cl [GSK2334006] | 29% | 48% | 43% | 45% | 17% | 6% | 26% | 11% | 18% | 0% | 13% | 19% | 22% | 0% | 0% | 0% | 30% | 14% | 21% | 15%
NS(=O)(=O)CCc1cccc(Nc2nccc(-c3c(-c4cccc(NC(=O)c5c(F)cccc5F)c4)nn4ccccc34)n2)c1 [GSK336735] | 7% | 0% | 33% | 90.4% | 14% | 5% | 19% | 9% | 9% | 0% | 0% | 0% | 0% | 13% | 23% | 15% | 100% | 94.9% | 59% | 100%
COc1cc2c(cc1OC[C@@H](O)CO)ncc1c3ccc(C#N)cc3[nH]c21 | 0% | 9% | 0% | 0% | 0% | 0% | 0% | 81% | 93.9% | 18% | 6% | 6% | 13% | 0% | 0% | 34% | 0% | 0% | 65% | 0%
